Measurements as given in the supplement of paper PMC9694430.
Structures can show the parent of a compound that is named as a salt.

The molecules below were run on LOC_OS01G60330-cb001 (assay: thermal shift delta Tm vs DMSO control; higher = stronger stabilization (binding)). Details: 12.5 µM; protein concentration 2 µM.
Procedure, shortened: (§1)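 The melting temperature shift given here is a triplicate mean, measured against protein that received only DMSO. Melting temperatures came from Boltzmann fits of differential scanning fluorimetry data on E. coli-expressed, purified rice kinase domain constructs. Each 19.5 μl well contained 2 μM kinase, 100 mM potassium phosphate pH 7.5, 150 mM NaCl, 10% glycerol, 5 × SYPRO Orange and compound in DMSO. Plates were scanned from 25°C to 95°C at 0.05°C/s.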

Point of comparison: `Cc1ccc(F)c(NC(=O)Nc2ccc(-c3cccc4[nH]nc(N)c34)cc2)c1` [Linifanib (ABT-869)], “thermal shift delta Tm” value 4 °C. Against it:
- CCNC(=O)Nc1ccc(-c2nc(N3CCOC[C@@H]3C)c3c(n2)C(C)(C)S(=O)(=O)C3)cc1 — lower, 0.52 °C
- CN1CCN(c2ccc(OC(F)(F)F)c(Nc3ncc4c(n3)-c3c(c(C(N)=O)nn3CCO)CC4)c2)CC1 — lower, 0.44 °C
- C[C@@H](Oc1cc(-n2cnc3ccc(CN4CCN(C)CC4)cc32)sc1C(N)=O)c1ccccc1C(F)(F)F — lower, 0.7 °C
- COc1cc(OC)cc(-c2cc3cnc(N)nc3nc2NC(=O)NC(C)(C)C)c1 — lower, 0.3 °C
- COC(=O)c1ccc2c(c1)NC(=O)/C2=C(\Nc1ccc(N(C)C(=O)CN2CCN(C)CC2)cc1)c1ccccc1 [Nintedanib (BIBF 1120)] — lower, 1.75 °C
- Cc1[nH]c(/C=C2\C(=O)Nc3ccccc32)c(C)c1CCC(=O)O [Orantinib (TSU-68, SU6668)] — higher, 12.6 °C
- NC1(c2ccc(-c3nc4ccn5c(=O)[nH]nc5c4cc3-c3ccccc3)cc2)CCC1 — lower, 1.3 °C
- N#Cc1ccc2[nH]c(O)c(-c3ccc(CN4CCOCC4)cn3)c2c1 — lower, 0.88 °C
- C=C[C@@](C)(/C=C/c1ccc(O)cc1)CCC=C(C)C [Bakuchiol] — lower, 0.36 °C
- Cn1cnc2c(F)c(Nc3ccc(Br)cc3F)c(C(=O)NOCCO)cc21 — lower, 0.73 °C
- CC(C)(C)c1nc(-c2ccc(NC(=O)Nc3cccc(C(F)(F)F)c3)c3ccccc23)c2c(N)nccn12 [kira6] — lower, 1.17 °C
- CC1=C(C(=O)Nc2cc3cn[nH]c3cc2F)C(c2ccc(C(F)(F)F)cc2)CC(=O)N1 (centres undefined) — lower, 0.48 °C
- Cc1cn(-c2cc(NC(=O)c3ccc(C)c(Nc4nccc(-c5cnccn5)n4)c3)cc(C(F)(F)F)c2)cn1 [Radotinib] — lower, 1.07 °C
- COc1ncc(-c2ccc3nccc(-c4ccnnc4)c3c2)cc1NS(=O)(=O)c1ccc(F)cc1F — lower, 0.36 °C
- CNC(=O)c1cc(COc2nnc(Nc3ccc(Cl)cc3)c3ccoc23)ccn1 [Telatinib] — lower, 0.6 °C
- COc1cc2nccc(Oc3ccc(NC(=O)C4(C(=O)Nc5ccc(F)cc5)CC4)cc3)c2cc1OC [Cabozantinib malate (XL184)] — lower, 0.89 °C
- C1=N/C2=N/c3ccc(OCCN4CCCC4)c(c3)COC/C=C/COCc3cccc(c3)C(=C1)N2 [Pacritinib (SB1518)] — higher, 6.01 °C
- N#Cc1cnc(Nc2cc(NC[C@H]3CNCCO3)c(C(F)(F)F)cn2)cn1 — lower, 1.05 °C
- COc1cc(N2CCN(C)CC2)ccc1Nc1nccc(-c2cn(C)c3cnccc23)n1 — lower, 2 °C
- CC(C)(C)NS(=O)(=O)c1cncc(-c2cc(F)c3nc(N)nn3c2)c1 — lower, 0.87 °C
- CCNC(=O)C#Cc1ccc2c(C(=Nc3ccc(CN(C)C)cc3)c3ccccc3)c(O)[nH]c2c1 — lower, 0.78 °C
- O=C1NC(=O)[C@@H](c2cn3c4c(cccc24)CCC3)[C@@H]1c1c[nH]c2ccccc12 [Tivantinib (ARQ 197)] — lower, 0.74 °C
- O=S(=O)(c1cccc2c(I)cccc12)N1CCCNCC1 — lower, -0.01 °C
- CCN1CCN(Cc2ccc(C(=O)Nc3ccc(C)c(Oc4ccc5c(c4)CC(=O)N5)c3)cc2C(F)(F)F)CC1 — lower, 1.36 °C
- C[C@@H](Nc1cc(F)cc(F)c1)c1cc(C(=O)N(C)C)cc2c(=O)cc(N3CCOCC3)oc12 — lower, 1.18 °C
- C[C@H](CN(C)C)Oc1nc(Nc2cc3cccc(Cl)c3cn2)cnc1C#N — lower, 1.48 °C
- CNC(=O)c1cc(Oc2ccc(NC(=O)Nc3ccc(Cl)c(C(F)(F)F)c3)cc2)ccn1 [Sorafenib] — lower, 3.63 °C
- COc1ccc(Cl)cc1NC(=O)Nc1cc(C)nc2ccccc12 — lower, 1.01 °C
- O=C(c1cccc(Cl)c1F)N1CCN(Cc2cccc(Nc3nccs3)n2)CC1 — lower, 0.61 °C
- CNC(=O)c1ccc(C)c(-n2c(C)cc(OCc3ccc(F)cc3F)c(Br)c2=O)c1 — lower, 0.78 °C
- CCn1c(-c2nonc2N)nc2c(C#CC(C)(C)O)ncc(OC[C@H]3CCCNC3)c21 — lower, 0.93 °C
- CCC[C@H](NC(=O)/C(C#N)=C/c1cccc(Br)n1)c1ccccc1 [Degrasyn (WP1130)] — lower, 0.61 °C
- OC1CCC(Nc2ncc3nc(Nc4c(F)cc(F)cc4F)n([C@H]4CCOC4)c3n2)CC1 (some centres undefined) [Tanzisertib(CC-930)] — lower, 0.58 °C
- CN(C)C/C=C/C(=O)Nc1cc2c(Nc3ccc(F)c(Cl)c3)ncnc2cc1O[C@H]1CCOC1 [Afatinib (BIBW2992) Dimaleate] — lower, 1.16 °C
- Cc1cc(O)c(-c2ccc([C@@H](C)CN)cc2)c2c1[nH]c(=O)c1sccc12 [OTS514 hydrochloride] — lower, 2.08 °C
- COc1cc(N2CCC(N(C)C)CC2)ccc1Nc1ncc(Cl)c(Nc2ccccc2P(C)(C)=O)n1 — lower, 0.43 °C

Each molecule was assayed on LOC_OS01G60700-cb002 in the same assay as above. Details: 12.5 µM; protein concentration 2 µM.
Procedure, shortened: as §1

Point of comparison: `Cc1cc(O)c(-c2ccc([C@@H](C)CN)cc2)c2c1[nH]c(=O)c1sccc12` [OTS514 hydrochloride], “thermal shift delta Tm” value 1.5 °C. Against it:
- CCNC(=O)Nc1ccc(-c2nc(N3CCOC[C@@H]3C)c3c(n2)C(C)(C)S(=O)(=O)C3)cc1 — lower, -0.02 °C
- CN1CCN(c2ccc(OC(F)(F)F)c(Nc3ncc4c(n3)-c3c(c(C(N)=O)nn3CCO)CC4)c2)CC1 — lower, 0.52 °C
- C[C@@H](Oc1cc(-n2cnc3ccc(CN4CCN(C)CC4)cc32)sc1C(N)=O)c1ccccc1C(F)(F)F — lower, 0.72 °C
- COc1cc(OC)cc(-c2cc3cnc(N)nc3nc2NC(=O)NC(C)(C)C)c1 — lower, 0.16 °C
- COC(=O)c1ccc2c(c1)NC(=O)/C2=C(\Nc1ccc(N(C)C(=O)CN2CCN(C)CC2)cc1)c1ccccc1 [Nintedanib (BIBF 1120)] — lower, 0.96 °C
- Cc1[nH]c(/C=C2\C(=O)Nc3ccccc32)c(C)c1CCC(=O)O [Orantinib (TSU-68, SU6668)] — lower, 0.82 °C
- NC1(c2ccc(-c3nc4ccn5c(=O)[nH]nc5c4cc3-c3ccccc3)cc2)CCC1 — lower, 1.21 °C
- N#Cc1ccc2[nH]c(O)c(-c3ccc(CN4CCOCC4)cn3)c2c1 — lower, 1.33 °C
- C=C[C@@](C)(/C=C/c1ccc(O)cc1)CCC=C(C)C [Bakuchiol] — lower, 0.05 °C
- Cn1cnc2c(F)c(Nc3ccc(Br)cc3F)c(C(=O)NOCCO)cc21 — lower, 1.26 °C
- CC(C)(C)c1nc(-c2ccc(NC(=O)Nc3cccc(C(F)(F)F)c3)c3ccccc23)c2c(N)nccn12 [kira6] — lower, 0.03 °C
- CC1=C(C(=O)Nc2cc3cn[nH]c3cc2F)C(c2ccc(C(F)(F)F)cc2)CC(=O)N1 (centres undefined) — lower, 0.2 °C
- Cc1cn(-c2cc(NC(=O)c3ccc(C)c(Nc4nccc(-c5cnccn5)n4)c3)cc(C(F)(F)F)c2)cn1 [Radotinib] — lower, 1.39 °C
- COc1ncc(-c2ccc3nccc(-c4ccnnc4)c3c2)cc1NS(=O)(=O)c1ccc(F)cc1F — lower, 1.17 °C
- CNC(=O)c1cc(COc2nnc(Nc3ccc(Cl)cc3)c3ccoc23)ccn1 [Telatinib] — lower, 0.35 °C
- COc1cc2nccc(Oc3ccc(NC(=O)C4(C(=O)Nc5ccc(F)cc5)CC4)cc3)c2cc1OC [Cabozantinib malate (XL184)] — lower, 1.35 °C
- C1=N/C2=N/c3ccc(OCCN4CCCC4)c(c3)COC/C=C/COCc3cccc(c3)C(=C1)N2 [Pacritinib (SB1518)] — lower, 0.7 °C
- N#Cc1cnc(Nc2cc(NC[C@H]3CNCCO3)c(C(F)(F)F)cn2)cn1 — lower, 1.23 °C
- COc1cc(N2CCN(C)CC2)ccc1Nc1nccc(-c2cn(C)c3cnccc23)n1 — lower, 1.01 °C
- CC(C)(C)NS(=O)(=O)c1cncc(-c2cc(F)c3nc(N)nn3c2)c1 — higher, 1.82 °C
- CCNC(=O)C#Cc1ccc2c(C(=Nc3ccc(CN(C)C)cc3)c3ccccc3)c(O)[nH]c2c1 — lower, 0.32 °C
- O=C1NC(=O)[C@@H](c2cn3c4c(cccc24)CCC3)[C@@H]1c1c[nH]c2ccccc12 [Tivantinib (ARQ 197)] — lower, 0.02 °C
- O=S(=O)(c1cccc2c(I)cccc12)N1CCCNCC1 — lower, 0 °C
- CCN1CCN(Cc2ccc(C(=O)Nc3ccc(C)c(Oc4ccc5c(c4)CC(=O)N5)c3)cc2C(F)(F)F)CC1 — lower, 1.34 °C
- C[C@@H](Nc1cc(F)cc(F)c1)c1cc(C(=O)N(C)C)cc2c(=O)cc(N3CCOCC3)oc12 — lower, 1.09 °C
- C[C@H](CN(C)C)Oc1nc(Nc2cc3cccc(Cl)c3cn2)cnc1C#N — lower, 1.39 °C
- CNC(=O)c1cc(Oc2ccc(NC(=O)Nc3ccc(Cl)c(C(F)(F)F)c3)cc2)ccn1 [Sorafenib] — lower, 0.58 °C
- COc1ccc(Cl)cc1NC(=O)Nc1cc(C)nc2ccccc12 — lower, 0.92 °C
- O=C(c1cccc(Cl)c1F)N1CCN(Cc2cccc(Nc3nccs3)n2)CC1 — lower, 1.32 °C
- CNC(=O)c1ccc(C)c(-n2c(C)cc(OCc3ccc(F)cc3F)c(Br)c2=O)c1 — lower, 1.45 °C
- CCn1c(-c2nonc2N)nc2c(C#CC(C)(C)O)ncc(OC[C@H]3CCCNC3)c21 — higher, 1.82 °C
- CCC[C@H](NC(=O)/C(C#N)=C/c1cccc(Br)n1)c1ccccc1 [Degrasyn (WP1130)] — lower, 1.12 °C
- OC1CCC(Nc2ncc3nc(Nc4c(F)cc(F)cc4F)n([C@H]4CCOC4)c3n2)CC1 (some centres undefined) [Tanzisertib(CC-930)] — lower, 0.28 °C
- CN(C)C/C=C/C(=O)Nc1cc2c(Nc3ccc(F)c(Cl)c3)ncnc2cc1O[C@H]1CCOC1 [Afatinib (BIBW2992) Dimaleate] — higher, 1.57 °C
- Cc1ccc(F)c(NC(=O)Nc2ccc(-c3cccc4[nH]nc(N)c34)cc2)c1 [Linifanib (ABT-869)] — higher, 2.06 °C
- COc1cc(N2CCC(N(C)C)CC2)ccc1Nc1ncc(Cl)c(Nc2ccccc2P(C)(C)=O)n1 — lower, 0.89 °C
